PubChem BioAssay (NCI)
Compounds without any hit were thinned out: in the full panel of roughly 83,000, 20% have a hit.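 Method: cells in 96-well plates; compound added at one concentration; 48 h incubation; percent growth measured; values under 10 scored active.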 A number with no mark means an inactive call. Activity calls are given as the source filed them.

Columns and labels:
Assay in all cases: NCI-60 one-dose screen, 48 h (100 = growth as untreated, 0 = no growth, -100 = all killed)
Settings in all cases: 10 µM unless noted
HCT-15 colon = tested on: HCT-15 colon
HT29 colon = tested on: HT29 colon
SNB-75 CNS = tested on: SNB-75 CNS
SNB-19 CNS = tested on: SNB-19 CNS
PC-3 prostate = tested on: PC-3 prostate
UACC-62 melanoma = tested on: UACC-62 melanoma
LOX IMVI melanoma = tested on: LOX IMVI melanoma
SK-MEL-28 melanoma = tested on: SK-MEL-28 melanoma
U251 CNS = tested on: U251 CNS
SK-MEL-5 melanoma = tested on: SK-MEL-5 melanoma

| SMILES | growth (HCT-15 colon) | growth (HT29 colon) | growth (SNB-75 CNS) | growth (SNB-19 CNS) | growth (PC-3 prostate) | growth (UACC-62 melanoma) | growth (LOX IMVI melanoma) | growth (SK-MEL-28 melanoma) | growth (U251 CNS) | growth (SK-MEL-5 melanoma) |
| --- | --- | --- | --- | --- | --- | --- | --- | --- | --- | --- |
| COc1cc(OC)c2c(c1Cl)O[C@]1(C2=O)C(OCc2ccccc2)=CC(=O)C[C@H]1C | 15.7% | 7.63% (active) | 24.2% | 36.2% | 6.5% (active) | 6.94% (active) | 17.9% | 16.4% |  |  |
| O=Cc1ccccc1C(=O)O | 103% | 100% | 99.4% |  | 96.1% | 100% | 101% | 106% | 96.9% | 101% |
| COc1cc(-c2nc3nc4sc(C)c(C)c4c(=O)n3[nH]2)cc(OC)c1OC | 73.5% | 82.3% | 80.1% | 92.9% | 85.1% | 61.5% | 81.7% | 87.6% |  | 55.3% |
| CN1CCN(CCCOc2ccc3ncnc(Nc4ccc(OCc5cccc(F)c5)c(Cl)c4)c3c2)CC1 | -50.8% (active) | -49.5% (active) | 65.1% | 3.46% (active) | -18.9% (active) | -57.8% (active) | -92.9% (active) | -86.6% (active) |  | -98.2% (active) |
| N#Cc1ncc(-c2ccc(C(F)(F)F)cc2)c(NC2CCCCCC2)n1 | 57.1% | 19.1% | 49.7% | 35.2% | 4.57% (active) | 13.2% | 32.5% | 36.5% |  | -6.45% (active) |
| COC(=O)c1c(NC(=O)CSc2nnnn2-c2ccc(OC)cc2)sc(C)c1C | 101% | 107% | 79.4% |  | 85% | 74.8% | 91.2% | 108% | 99.6% | 115% |
| Cc1ccccc1NC(=O)NC(CC(N)=O)c1ccc2c(c1)nc(-c1cccc(Oc3ccc(C(C)(C)C)cc3)c1)n2CCCN1CCCCC1C (configuration not stated) | 92.3% | -34.6% (active) | 62.5% |  | 29.7% | 82.7% | -73% (active) | -71.7% (active) | -74.2% (active) | -73% (active) |
| CC(=O)/C(=C/c1ccc(Cl)cc1)C(=O)c1ccccc1 | 79.3% | 78.9% | 81.6% | 91.1% | 68.5% | 82.1% | -43.9% (active) | 95.5% |  | 94.2% |
| O=C1/C(=C/c2ccccc2Cl)CCc2ccccc21 | 104% | 97.2% | 105% | 89.7% | 95.6% | 94.2% | 91.7% | 101% |  |  |
| COc1ccc2[nH]c(=O)c(CNc3ccc(Nc4nccc(-c5ccc(Cl)cc5)n4)cc3)cc2c1 | 74.3% | 76% | 106% | 95.4% | 71.4% | 96.7% | 97.1% | 112% |  | 95.6% |
| Cc1ccc(-c2c3c(N)nc(-c4ccncc4)nc3nc3c2c(C)nn3-c2ccccc2)cc1 | 45% | 21.8% | 22.5% | 88.4% | 62.8% | 58.3% | 8.73% (active) | 30.4% |  |  |
| Cc1ccc(/C=C(/C#N)n2nnc3ncccc32)cc1 | 2.19% (active) | 6.53% (active) | -2.77% (active) |  | 22.3% | 22.1% | 4.54% (active) | 28.3% | 40.4% | 12.5% |
| CCCCCCCCCCCCCCCCCC1=NC(C)(CO)CO1 (configuration not stated) | 92.4% | 92.8% | 120% | 101% | 73.4% | 86.7% | 98% | 109% |  | 97.1% |
| O=C(Nc1cccc(Cl)c1)Nc1cccc(Cl)c1 | 60.9% | 82.1% | 94.7% |  | 26.8% | 43.7% | 89.1% | 95% | 63.5% | 79.2% |
| O=C(N/N=C/c1cccc(O)c1O)c1ccccc1 | 22.7% | 26.4% | 41% | 35.7% | 28.9% | -9.23% (active) | 7.69% (active) | 30.5% |  | 0.968% (active) |
| COP(=O)(OC)C(c1ccc(O)cc1)(c1ccc(O)cc1)c1ccc(O)cc1 | 102% | 110% | 112% |  | 92.8% | 98.7% | 103% | 118% | 105% | 87.3% |
| COc1cccc(CCN2C(=O)CCC3=C2CCC3=O)c1 | 108% | 106% | 84.4% | 102% | 93.5% | 97.8% | 97.9% | 111% |  | 98.2% |
| O=C1/C(=C/c2ccc(F)cc2)Cc2ccccc21 | 94.6% | 91% | 83.4% | 92.3% | 97.8% | 95.1% | 103% | 105% |  | 99.9% |
| Fc1ccc(-c2nn3c(-c4cc(C(F)(F)F)cc(C(F)(F)F)c4)nnc3s2)cc1 | 89.7% | 40.2% |  | 8.33% (active) | 39.2% | 53.3% | 63.9% | 72% | 4.98% (active) | 56% |
| Nc1ccn(C2O[C@H](CO)[C@@H](O)[C@@H]2O)c(=O)n1 (some centres not stated) | 59.5% | 42.7% |  | 47.9% | 63.9% | 22.1% | 19.1% | 68.5% | 40% | 45.1% |
| N/C(=N\c1nc2ccccc2s1)NC(=O)Nc1ccccc1Cl | 23.9% | 5.03% (active) |  | 37.4% | 27.8% | 26.7% | 36.2% | 46.8% | 19.1% | 23.8% |
| Cc1ccccc1NC(=O)N/C(N)=N/c1nc2ccccc2s1 | 20.2% | 5% (active) |  | 31.8% | 36.3% | 38.8% | 21.7% | 54.6% | 20.3% | -53.3% (active) |
| COc1c(O)cc2c(c1CC=C(C)C)OC(=O)c1c(cc(O)c(CC=C(C)C)c1O)O2 | 44.1% | 86.9% | 49.7% |  | 24.5% | 67.2% | -27.5% (active) | 80.5% | 27.2% | 40.8% |
| CC(=O)O[C@H]1CC[C@@]2(C)C(=CC[C@@H]3[C@@H]2CC[C@]2(C)C(c4cccnc4)=CC[C@@H]32)C1 | 51.4% | 22.1% | 51% |  |  | 44.1% | 63.4% | 44.4% | 53% | 20.9% |
| N#Cc1ccc(-c2csc(Nc3ccc4nc5n(c(=O)c4c3)CCC5)n2)cc1 | 98.2% | 105% |  | 98.1% | 110% | 100% | 101% | 104% | 96% | 97.4% |
| CCOC(=O)OCC(=O)[C@@]1(O)CC[C@H]2[C@@H]3CCC4=CC(=O)CC[C@]4(C)[C@H]3[C@@H](O)C[C@@]21C | 105% | 103% | 119% |  | 92% | 87.6% | 89.8% | 110% | 103% | 98.2% |
| COc1ccc2ncccc2c1Cc1c(OC)ccc2ncccc12 | 57.8% | 30% |  | 82.2% | 74.6% | 58% | 68.4% | 77.4% | 57.4% | 60.5% |
| CC(=O)OCC(=O)[C@@]1(O)CC[C@H]2[C@@H]3CCC4=CC(=O)CC[C@]4(C)[C@@]3(F)[C@@H](O)C[C@@]21C | 105% | 114% | 113% |  |  | 97.3% | 96.6% | 112% | 111% | 94.8% |
